PubChem BioAssay AID1745847 (National Center for Advancing Translational Sciences (NCATS), 2022)
In all, about 2,100 compounds went through this assay and about 670 (32%) were called active. Another 50% or so got no clear call; they are omitted. Some of the results follow. A number with no mark means an inactive call. Calls come from the whole dose curve; as a rule, active = well fitted inhibition curve with a large enough effect; inconclusive = small, poorly fitted or top-dose-only effect; inactive = no such curve, though single readings can be large or run the other way.

Test: CMV-Luciferase Counterscreen for Inhibitors of ATXN expression; note: nearly all actives have a fitted effect of over 55% in size
Conditions: HEK-293 CMV-luciferase reporter, luminescence, 24 h; series mostly up to 57.5 µM; activity change, negative = inhibition: at the top concentration
% is set by controls: 0 for no effect and ±100 for the full control effect; potency is the fitted concentration of half-maximal effect.

Compound | activity change, negative = inhibition | Potency
Cc1nc(N=C(N)N)nc2c(C)cccc12 | 17.6% | –
Clc1ccc(-c2cc(C3CCNCC3)[nH]n2)c(Cl)c1 | -29.5% | –
Nc1nc(NCCc2ccccc2)nc(NCc2ccccc2)c1[N+](=O)[O-] | -24% | –
CC(NC(=O)Nc1cccc([N+](=O)[O-])c1)(C(F)(F)F)C(F)(F)F | – | 17.8 µM (active)
CN(c1ccccc1)S(=O)(=O)c1ccc(C(=O)Nc2nnc(-c3ccc(F)cc3)o2)cc1 | – | 10 µM (active)
O=C(Nc1ccccc1Cl)N1CCCN(c2nc(-c3ccccc3)ns2)CC1 | – | 14.1 µM (active)
OCCN1CCN(C(=S)c2ccc(-c3ccccc3)cc2)CC1 | – | 2.51 µM (active)
O=C(/C=C\c1ccco1)Nc1nc(-c2ccc3ccccc3c2)cs1 | – | 3.16 µM (active)
O=C(CN(c1cccc(Br)c1)S(=O)(=O)c1ccccc1)N/N=C/c1cc([N+](=O)[O-])ccc1O | – | 10 µM (active)
CCOC(=O)N(C)c1c(CC)nc2c(OCc3ccccc3C)cccn12 | – | 20 µM (active)
Cc1cc(C(=O)CN2C(=O)c3ccccc3S2(=O)=O)c(C)n1C(C)C | – | 0.562 µM (active)
O=C(Nc1nnc(-c2ccc(F)cc2)o1)c1cc(Cl)sc1Cl | – | 10 µM (active)
O=C(Nc1cccnc1)C1Cc2c(-c3ccc4c(c3)OCO4)ccnc2O1 (configuration not stated) | -23.6% [at 11.4 µM] | –
Cc1sc2nc(CN3CCCC3)nc(N3CCC(C(N)=O)CC3)c2c1C | 3.08% | –
COc1ccc(NS(=O)(=O)c2ccc(C(=O)Nc3c(C)n(C)n(-c4ccccc4)c3=O)cc2)cc1 | 0.165% [at 11.4 µM] | –
COC(=O)c1cc(NC(=O)c2cc(-c3ccc(C(F)(F)F)cc3)oc2C(F)(F)F)ccc1N1CCOCC1 | – | 22.4 µM (active)
CCOc1cc(C=C(C(=O)OC)C(=O)OC)ccc1OCc1ccc([N+](=O)[O-])cc1 | – | 25.1 µM (active)
NC(=O)N/N=C/c1c(O)ccc2oc3c(c12)CCCC3 | 111% | –
Cc1nnc(SCC(N)=O)n1CC1CCCO1 (configuration not stated) | -6.37% | –
NC(Cc1ccc(F)cc1)c1csc(Nc2cc(NCc3ccco3)ncn2)n1 (configuration not stated) | 0.881% [at 11.4 µM] | –
COc1cccc(/C=N/NC(=O)c2c(C)nc3ccc(Cl)cn23)c1O | – | 1.41 µM (active)

Compound | activity change, negative = inhibition | Potency
C=CCc1cccc(/C=N/NC(=O)CCC(=O)Nc2ccc(F)cc2)c1O | – | 3.98 µM (active)
CC(=O)N/N=C/c1cc(C(C)(C)C)cc(/C=N/NC(C)=O)c1O | – | 3.16 µM (active)
Cc1cc2nc(-c3nnnn3Cc3ccccc3)c(=O)[nH]c2cc1C | -9.85% [at 11.4 µM] | –
C=CCc1cccc(/C=N/NC(=O)CCCNc2ccc(C)cc2)c1O | – | 15.8 µM (active)
Cn1c(SCC(=O)Nc2cc(Cl)cc(Cl)c2)nnc1-c1ccc2nonc2c1 | -10.7% [at 11.4 µM] | –
COc1ccc(Cn2c(-c3ccc(C)cc3)c[n+]3ccccc23)cc1 | – | 1 µM (active)
O=C(C1CCCCC1)N1CCN(c2ccnc3cc(Cl)ccc23)CC1 | – | 5.01 µM (active)
Cc1ccc(OCC(=O)N/N=C/c2cccc3cccnc23)cc1 | – | 20 µM (active)
CCN1CCN(C(=S)c2ccc(-c3ccccc3)cc2)CC1 | – | 2 µM (active)
COc1cccc(/C=C2/SC(=S)N(CCCC(=O)Nc3ccc(O)cc3)C2=O)c1 | – | 3.16 µM (active)
Cc1ccc(C(C)C)c(OCc2ccc(C(=O)N/N=C/c3ccc(O)cc3O)cc2)c1 | – | 2.51 µM (active)
CC(=O)c1ccc(N2CCc3ccccc3C2)c([N+](=O)[O-])c1 | -14% | –
Cc1ccc(-c2nc3ccc(Cl)cn3c2CC(C)(C)C)cc1 | -2.84% [at 11.4 µM] | –
COc1ccccc1C(=O)NNC(=S)NC(=O)c1ccco1 | – | 7.94 µM (active)
Cc1ccc(/C=N/NC(=O)C2=NNC(c3ccccc3)(c3ccccc3)C2)c(O)c1 | – | 3.16 µM (active)
COc1cccc2c1C(=O)C=C(C)C2=O | – | 22.4 µM (active)
COc1cccc(CC2(CO)CCCN(Cc3[nH]c4ccc(C)cc4c3C)C2)c1 (configuration not stated) | -14.8% | –
Cn1c(=O)c2c(nc(CN3CCN(Cc4ccccc4)CC3)n2Cc2ccc(Cl)cc2)n(C)c1=O | – | 17.8 µM (active)
COc1cc2c3nnc(-c4ccc(F)cc4)c-3cn(Cc3ccccc3F)c2cc1OC | 65% [at 11.4 µM] | –
Oc1ccc2ccccc2c1/C=C/c1ccc2c(Br)cc(Br)c(O)c2n1 | – | 3.16 µM (active)
CC(=O)NC(c1ccco1)c1ccc2cccnc2c1O (configuration not stated) | – | 1.58 µM (active)

Compound | activity change, negative = inhibition | Potency
Cc1cc(Cl)c(C(=O)Nc2cccc(C(F)(F)F)c2)c(C)n1 | – | 17.8 µM (active)
CN(C)CCCNC(=O)/C=C/c1ccc(OCc2c(F)cccc2Cl)cc1 | -21.7% | –
Cc1cccc2c1-c1sc(C(=O)Nc3ccccc3N3CCN(C)CC3)cc1CO2 | – | 22.4 µM (active)
CCC(=O)NC(c1ccc(Cl)cc1Cl)c1ccc2cccnc2c1O (configuration not stated) | – | 2.24 µM (active)
Oc1ccc(CN2CCC(Cc3ccccc3)CC2)c2cccnc12 | -19.8% [at 11.4 µM] | –
Cc1ccc(/C=C2\SC(=S)N(CCCC(=O)Nc3ccc(O)cc3)C2=O)cc1 | – | 3.16 µM (active)
Nc1nc(NCCCN2CCOCC2)nc(Nc2cccc(Cl)c2)c1[N+](=O)[O-] | -21.5% [at 11.4 µM] | –
CC(C(=O)c1ccc(-c2ccccc2)cc1)[n+]1cccc(NC(=O)c2ccccc2)c1 (configuration not stated) | -21.8% [at 11.4 µM] | –
O=C(CCCN1C(=O)/C(=C/c2ccccc2Cl)SC1=S)NNC(=O)c1ccc(Cl)cc1Cl | – | 2.82 µM (active)
CN(C)CCCN(C(=O)c1ccc2c(c1)CCCC2)c1nc2cc3c(cc2s1)OCO3 | -9.48% | –
O=c1c(Cc2ccccc2)c(O)nc2n1CCS2 | -22.8% | –
C/C(=N\N=C(N)N)c1ccc(Cl)cc1Cl | -27.5% | –
CCc1ccc(CNC(=O)c2cc3c(C)nc4ccccc4c3o2)cc1 | – | 10 µM (active)
CC(C)(C)c1nnc(N/N=C/c2ccccc2O)n(N)c1=O | – | 1.26 µM (active)
CC[n+]1c(/C=C/c2c[nH]c3ccccc23)ccc2cc(C)ccc21 | – | 35.5 µM (active)
O=S(=O)(c1ccccc1)N1CCN(c2ccnc3cc(Cl)ccc23)CC1 | – | 22.4 µM (active)
Cc1nn(C)c(C)c1NC(=O)CSc1nc(Cc2ccccc2)nc2c1cnn2-c1ccccc1 | -7.1% [at 11.4 µM] | –
CC(C)c1cccc(C(C)C)c1Nc1cn[nH]c1 | -9.58% [at 11.4 µM] | –
Cc1c(N=C2N=C(NC(=O)Nc3ccc(Cl)cc3)c3ccccc32)c(=O)n(-c2ccccc2)n1C | -6.01% | –
CCCCn1c(SCC(=O)Nc2cc(NC(=O)c3ccco3)ccc2C)nc2ccccc2c1=O | -9.45% | –
